High-throughput results: PubChem, National Center for Advancing Translational Sciences (NCATS)
PNC assembly inh – perinucleolar compartment assembly inhibition; PC3M PTB-GFP, PNC prevalence imaging, 16 h; hits give low values; activity change (PNC), negative = inhibition, % at 10 µM; actives 3.1% (n = 140,000); AID 2417;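 active = readout at or below -70, meaning at least 70% loss of cells showing the perinucleolar compartment, a nuclear body marking cancer cells; inconclusive = readout between -30 and a set limit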
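PC3M cells stably expressing PTB-GFP, 750–1000 cells/well, treated 16 h at 37 °C with compound (23 nl of library stock), in duplicate. After paraformaldehyde fixation and Hoechst stain, imaged at 20x; PNC prevalence scored by image analysis.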
KDM4E inh – JMJD2E (human) inhibition; B2RXH2; JMJD2E catalytic domain, FDH-coupled NADH fluorescence (FDH is formaldehyde dehydrogenase); Potency, µM (highest dose often 57.1 µM), most hits filed as inhibitors; actives 1.6% (n = 230,000); AID 2147; active = well fitted inhibition curve with a large enough effect, not every such curve was filed as active; inconclusive = small, poorly fitted or top-dose-only effect, or another doubt; inactive = no such curve, though single readings can be large or run the other way; also: nearly all actives have a fitted effect of over 50% in size
Target sequence (B2RXH2 1-337 limits assumed): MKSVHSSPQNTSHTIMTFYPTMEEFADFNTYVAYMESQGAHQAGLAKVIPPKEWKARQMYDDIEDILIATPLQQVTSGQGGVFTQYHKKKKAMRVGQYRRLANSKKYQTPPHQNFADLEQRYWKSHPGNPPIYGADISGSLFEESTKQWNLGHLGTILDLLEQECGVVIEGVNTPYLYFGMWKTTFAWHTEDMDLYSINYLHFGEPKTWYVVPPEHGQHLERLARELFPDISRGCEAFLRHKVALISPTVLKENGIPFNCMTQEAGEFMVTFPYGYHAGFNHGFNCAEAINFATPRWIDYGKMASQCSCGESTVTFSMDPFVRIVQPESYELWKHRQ
Tau fibril ThT – tau fibrillization inhibition (ThT binding); P10636; recombinant tau K18 P301L, heparin-induced fibrillization, ThT fluorescence; Potency, µM (series often up to 57.4 µM), usual class: inhibitors; actives 2.1% (n = 270,000); also: nearly all actives have a fitted effect of over 55% in size
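Aggregation was driven by heparin (20 uM final) acting on recombinant tau […] bearing P301L in 100 mM sodium acetate pH 7; fibrils were detected with Thioflavin T.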
Tau fluor cs – counter-screen for tau fibril formation inhibitors; tau K18 P301L (four-repeat tau fragment) Alexa594 fluorescence, heparin fibrillization; Potency, µM (titrated, usually from 57.7 µM); actives 0.93% (n = 280,000); also: nearly all actives have a fitted effect of over 55% in size
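Human K18 P301L tau (15 uM unlabeled plus 0.24 uM Alexa 594-labeled, final) in 100 mM sodium acetate pH 7 was mixed with compound and 20 uM heparin and incubated 6 hr at 37 C.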
Tau fibril FP – inhibitors of human tau fibril formation. P10636. K18 P301L tau heparin fibrillization, Alexa594 FP, 6 h. Potency, µM (top dose mostly 57.7 µM), actives largely listed as inhibitors. actives 0.39% (n = 280,000). AID 1468; also: nearly all actives have a fitted effect of over 55% in size
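Quantitative HTS format: compounds meet 15 uM recombinant K18 P301L tau and Alexa 594-tau tracer in 100 mM sodium acetate pH 7; 20 uM heparin triggers fibrillization at 37 C over 6 hr; FP gives the signal.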
NPSR antagonist – neuropeptide S receptor (human) antagonism, cAMP; CHO-NPSR cells, cAMP TR-FRET, antagonist mode; Potency, µM (doses to about 38.3 µM), hits mostly inhibitors; actives 1% (n = 220,000); also: nearly all actives have a fitted effect of over 50% in size
Target sequence (Q6W5P4 whole entry, looked up): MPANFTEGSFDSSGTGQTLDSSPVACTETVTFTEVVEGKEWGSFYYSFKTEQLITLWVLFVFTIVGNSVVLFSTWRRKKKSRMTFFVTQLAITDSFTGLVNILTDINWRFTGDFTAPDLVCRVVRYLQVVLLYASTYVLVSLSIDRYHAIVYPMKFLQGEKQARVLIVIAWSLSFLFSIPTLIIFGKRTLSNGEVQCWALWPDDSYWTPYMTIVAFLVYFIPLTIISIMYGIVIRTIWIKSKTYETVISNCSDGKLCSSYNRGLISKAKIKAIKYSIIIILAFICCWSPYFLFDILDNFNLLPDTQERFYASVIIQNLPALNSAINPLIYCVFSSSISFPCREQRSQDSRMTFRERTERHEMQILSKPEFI
Large screens that a line does not name were inactive; [ ] = dose if it differs, or a comment. In the library only some 5.1% were active in any assay of this set; here they are far more common. Unless noted, calls follow the shape of the dose curve; as a rule, active = well fitted curve in the direction sought with a large enough effect; inconclusive = small, poorly fitted or top-dose-only effect, or another doubt; inactive = no such curve, though single readings can be large; an effect the other way counts as inactive or inconclusive.

CC(=O)Nc1ccc(Nc2cc(C)nc3c(-c4ccccc4)c(C)nn23)cc1	PNC assembly inh inconclusive, KDM4E inh inconclusive, Tau fibril ThT inconclusive, Tau fluor cs 14µM[quencher]
Cc1ccc(S(=O)(=O)NC2CCC(C(=O)O)CC2)cc1 (stereo not given)	PNC assembly inh -103
O=C(c1ccc(Cl)cc1)c1nnc(-c2ccncc2)o1	PNC assembly inh -82.1
COc1cc(NC(=O)c2ccccc2Cl)c(OC)cc1NC(=O)CN1CCOCC1	PNC assembly inh -90
COc1ccccc1NC(=O)CN1C(=O)CSC(C)C1=O (stereo not given)	none
CC1CCCN(c2ccc(C(=O)Nc3ccc4c(c3)OCO4)cc2[N+](=O)[O-])C1 (stereo not given)	PNC assembly inh inconclusive, Tau fibril ThT 7.08µM, Tau fluor cs inconclusive
CCOc1ccc(C2C(C#N)=C(C)NC3=C2C(=O)c2ccccc23)cc1 (stereo not given)	KDM4E inh inconclusive, Tau fibril ThT inconclusive, Tau fluor cs 20µM[quencher], Tau fibril FP inconclusive
CCN(c1cccc(C)c1)S(=O)(=O)c1nnc(NC(=O)c2ccccc2Cl)s1	none (no result: PNC assembly inh, KDM4E inh, NPSR antagonist)
CCn1c(SCC(=O)c2cc(C)n(C)c2C)nnc1-c1ccccc1	none
CCOc1nc(SCCOc2ccc(C)cc2)nc(N(C)C)n1	NPSR antagonist inconclusive
O=C(Nc1cccc(F)c1)c1ccc(-c2ccccc2C(F)(F)F)o1	Tau fluor cs inconclusive, Tau fibril FP inconclusive
Cc1cccc(NCCC(=O)c2ccc([N+](=O)[O-])cc2)c1C	Tau fibril ThT inconclusive, Tau fluor cs 8.91µM[quencher] (no result: PNC assembly inh)
COC(=O)C1=C(C)NC(C)=C(C(=O)OC)C1C1CC=CCC1 (stereo not given)	PNC assembly inh -103.7
Cc1ccc(S(=O)(=O)Nc2ccc(C(=O)OCC(=O)N(CCC#N)c3ccccc3)cc2)cc1C	PNC assembly inh -87
Cc1sc2ncn(CC(=O)N3CCN(c4ccc(F)cc4)CC3)c(=O)c2c1S(=O)(=O)N1CCCCC1	none (no result: PNC assembly inh, KDM4E inh, NPSR antagonist)
Cc1cc(C)c2c(c1)c(C)cc1nnc(SCC(=O)c3ccc(F)cc3)n12	none (no result: PNC assembly inh, KDM4E inh, NPSR antagonist)
CSC1=NSC2=NC(=O)/C(=C\c3cccs3)C(=N)N12	Tau fibril ThT 14µM
O=C(COc1ccccc1)N1CCN(c2ncnc3c2cnn3-c2ccccc2)CC1	PNC assembly inh -97
O=C(Cn1cnc2sc(-c3ccccc3)cc2c1=O)NCc1ccco1	PNC assembly inh -90, KDM4E inh inconclusive
COc1c2c(nc3occc13)C(CC=C(C)C)(OC)C(OC(C)=O)CC2 (stereo not given)	none
O=C(Cn1cnc2sc(-c3ccccc3)cc2c1=O)NCc1ccccc1	none
O=C(N=Nc1c(O)[nH]c2ccccc12)c1cc(NS(=O)(=O)c2cccs2)cc(NS(=O)(=O)c2cccs2)c1	Tau fibril FP inconclusive (no result: PNC assembly inh)
CC1CCc2nc3ncn(CC(=O)Nc4cccc(C#N)c4)c(=O)c3cc2C1 (stereo not given)	none (no result: PNC assembly inh, KDM4E inh, NPSR antagonist)
COc1ccccc1C(=O)Oc1ccccc1C(=O)Nc1ccccc1	none (no result: PNC assembly inh)
NS(=O)(=O)c1ccc(CCNC(=O)c2ccc3nc(CCc4ccccc4)oc3c2)cc1	none (no result: PNC assembly inh, KDM4E inh, NPSR antagonist)
CC(=O)c1cccc(N=Nc2c(C)[nH]c3ccccc23)c1	Tau fibril ThT 10µM, Tau fluor cs 14µM[quencher]
O=c1c2ccc(Cl)cc2nc(-c2cccc(C(F)(F)F)c2)n1O	KDM4E inh 31.6µM
CCNc1nc(NCC)nc(SCCOc2ccc(C)cc2)n1	PNC assembly inh -113, Tau fibril ThT inconclusive, Tau fluor cs inconclusive
O=C1/C(=C/c2ccc(O)c([N+](=O)[O-])c2)SC(=S)N1Cc1ccccc1	Tau fibril ThT 7.1µM, Tau fluor cs inconclusive (no result: PNC assembly inh)
COCCn1c(SCC(=O)c2ccc(OC)cc2)nc2cc(C(=O)NC3CCCC3)ccc2c1=O	none (no result: PNC assembly inh, KDM4E inh, NPSR antagonist)
COc1ccc2[nH]c(=O)c(CN(Cc3ccco3)C(c3nnnn3Cc3ccccc3)C(C)C)cc2c1 (stereo not given)	KDM4E inh inconclusive, Tau fluor cs inconclusive, NPSR antagonist inconclusive
CC(NC(=O)c1ccc2c(c1)sc1nc(-c3ccc(F)cc3)cn12)C12CC3CC(CC(C3)C1)C2 (stereo not given)	none (no result: PNC assembly inh, KDM4E inh, NPSR antagonist)
Cc1ccccc1NC(=O)Cn1c(=O)n(Cc2ccc3c(c2)OCO3)c(=O)c2oc3ccccc3c21	none (no result: PNC assembly inh, KDM4E inh, NPSR antagonist)
COCCCNC(=O)C1CCN(c2cc(C)nc3c(-c4ccc(Cl)cc4)c(C)nn23)CC1	none (no result: PNC assembly inh, KDM4E inh, NPSR antagonist)
Fc1ccc(C2NCCn3cccc32)cc1 (stereo not given)	KDM4E inh 20µM, Tau fibril ThT inconclusive
Cc1ccc(S(=O)(=O)N(C(=O)c2ccncc2)c2ccc(OC(=O)c3ccncc3)c3ccccc23)c(C)c1	KDM4E inh inconclusive, Tau fibril ThT 14.1µM, Tau fluor cs inconclusive, Tau fibril FP inconclusive
NNC(=O)c1ccc(Cn2cc(Br)cn2)cc1	PNC assembly inh -114, KDM4E inh inconclusive
Cc1cccc(NC(=O)c2ccc(-n3cccn3)c([N+](=O)[O-])c2)c1	PNC assembly inh inconclusive, Tau fibril ThT 6.31µM, Tau fluor cs inconclusive
Cc1[nH]c2ccccc2c1/C=N/NC(=O)c1cccc(F)c1	Tau fibril ThT inconclusive, Tau fibril FP inconclusive (no result: PNC assembly inh)
Cc1ccccc1CS(=O)(=O)c1nnc([C@H](CC(C)C)NC(=O)OC(C)(C)C)o1	NPSR antagonist 10µM
O=C(N=Nc1c(O)[nH]c2ccc(Br)cc12)c1ccccc1-n1cccc1	PNC assembly inh inconclusive, Tau fibril ThT inconclusive, Tau fluor cs 14µM[quencher], Tau fibril FP inconclusive, NPSR antagonist 13µM
COc1ccc(C2C(C#N)=C(C)NC3=C2C(=O)c2ccccc23)cc1 (stereo not given)	KDM4E inh inconclusive, Tau fibril ThT inconclusive, NPSR antagonist inconclusive
S=c1[nH]c(-c2ccccc2)cn1/N=C/c1ccncc1	KDM4E inh inconclusive, Tau fibril ThT 11µM, Tau fluor cs inconclusive (no result: PNC assembly inh)
O=C(Nc1ccc(C(=O)N2CCCCC2)cc1)c1ccc(Br)cc1	none
O=C(Nc1c(C(=O)Nc2ccc(F)cc2)oc2ccccc12)c1cc2ccccc2o1	Tau fluor cs inconclusive, Tau fibril FP inconclusive (no result: PNC assembly inh, KDM4E inh, NPSR antagonist)
CCc1nnc(NS(=O)(=O)c2ccc(NC(=S)NC(=O)/C=C/c3ccc([N+](=O)[O-])cc3)cc2)s1	KDM4E inh inconclusive (no result: PNC assembly inh, Tau fibril ThT)
COc1ccc(CCC(=O)Nc2ccc(C)c(S(=O)(=O)N(C)C)c2)cc1OC	PNC assembly inh inconclusive
CC(C)(C)c1ccc(C(=O)Nc2ccc(NC(=O)c3ccc(Cl)c(Cl)c3)cc2)cc1	none (no result: PNC assembly inh, KDM4E inh, NPSR antagonist)
Cc1nnc(SC/C=C/c2ccccc2)n(N)c1=O	none (no result: PNC assembly inh)
